Structures are written as SMILES. Results filed as inconclusive are left out. Activity calls are given as the source filed them. Rule for the calls: active = hit-call score of the fitted dose curve at least 0.9, where 1 is the maximum; inconclusive = response in the unintended direction; inactive = score below 0.9.

The test is described as follows: ACEA_ER_80hr: ACEA Biosciences xCELLigence Real-Time Cell Analysis on Estrogen Receptor Agonism for Proliferation (AID 2282667). The note with it: T47D proliferation, impedance (xCELLigence), 80 h. The essentials: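 Cell-growth kinetics were measured by impedance in T47D cells treated continuously with compound (top 100 uM final, 1:4 steps, 8 points). Activity at 80 h was scored as signal gain over the DMSO baseline.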
With `C=C(C)C(=O)OCCC(C)OC(=O)C(=C)C` (configuration not stated), the molecule was classed as inactive.

Regarding `CC(=O)c1ccc(O)cc1`, the result was inactive. Regarding `O=C(O)C1=NN(c2ccc(S(=O)(=O)O)cc2)C(=O)C1`, the molecule was called inactive. The same measure, in the same setting: for `CCCO` the value was “inactive”.

Turning to `CC(C)CCOC(=O)CC(C)C`, the molecule was called inactive.

`OCC(F)(OC(F)(F)C(F)(OC(F)(F)C(F)(F)C(F)(F)F)C(F)(F)F)C(F)(F)F` (configuration not stated): the call was inactive.

Turning to `COC(=O)C(C)Oc1ccc(Oc2ncc(C(F)(F)F)cc2Cl)cc1` (configuration not stated), the molecule was called inactive. The term AC50 denotes the concentration giving half of the maximal activity seen. On to `NCCN1CCNCC1`, for which the AC50 is 10800 nM (active).

For the molecule `O=C1CCC(=O)N1`, the molecule was classed as inactive. As for `NC(N)=S`, the AC50 is 1290 nM (active). For `CCCCN(CCO)CCO`, the molecule was called inactive.

Turning to `CN(C)CCC=C1c2ccccc2CCc2ccccc21`, the AC50 is 124 nM (active). As to `Nc1cc([N+](=O)[O-])ccc1C(=O)O`, the molecule was classed as inactive. Regarding `C=CCOCC(O)CO` (configuration not stated), the AC50 was 28.5 nM (active).

With `CN(C)CCCNCCCN(C)C`, the outcome was inactive.

Take `CCOC(=O)CC(C)C`: the result was inactive. For `CC1=C(C=O)C(C)(C)CCC1`, the AC50 is 3650 nM (active). Regarding `COc1ccc2[nH]cc(CCNC(C)=O)c2c1`, the result was inactive. In the case of `C=C(C)C(N)=O`, the outcome was inactive. On the same count and under the same terms, to `CC(O)COCC(C)O` (configuration not stated) belongs “inactive”. Take `NC(=O)c1c(Cl)cccc1Cl`: the AC50 was 168 nM (active). As to `[Cu+]`, the result was inactive.

On to `ClCCOCCOCCCl`, for which the molecule was called inactive.

`O=Cc1ccccc1O`: the concentration at half-maximal activity (AC50) was 10700 nM (active). In the case of `CCOc1ccc(NC(C)=O)cc1`, the result was inactive. With `COC(=O)c1cccc(C(=O)OC)c1`, the result was inactive. On the same count and under the same terms, for `CC(C)COC(=O)c1ccccc1` the value was “inactive”; for `CCCCCCCCSCc1cc(C)c(O)c(CSCCCCCCCC)c1`, “inactive”; for `CC=CC(=O)C1=C(C)C=CCC1(C)C`, “inactive”. With `CC(C)Cc1ccc(C(C)C(=O)O)cc1` (configuration not stated), the outcome was inactive. Take `CC1=CC(=O)[C@H]2C[C@@H]1C2(C)C`: the molecule was called inactive.

In the case of `Nc1ccc(N)c([N+](=O)[O-])c1`, the outcome was inactive. Turning to `CCOC(=O)COC(=O)c1ccccc1C(=O)OCC`, the call was inactive. As for `CC1=CC(O)CC(C)(C)C1` (configuration not stated), the outcome was inactive. Same read-out and setting: to `N#CCCCC(C#N)CCC#N` (configuration not stated) belongs “inactive”. Same read-out and setting: for `c1ccc2scnc2c1` the value was “inactive”; for `CC(C)CCCC(C)(C)O`, “inactive”.
